The values below come from publication PMC7862700, “An all-to-all approach to the identification of sequence-specific readers for epigenetic DNA modifications on cytosine”.

Experiment in all cases: DAPPL (digital affinity profiling via proximity ligation, sequencing); 10 mM Tris-HCl pH 7.5, 50 mM NaCl, 1 mM DTT, 4% glycerol, room temperature, 30 min; GST-TFs on glutathione beads, 16-mer random dsDNA library, 0.1% formaldehyde crosslink after washing; high values mean tight binding
One experiment addresses T1, FLI1 (Homo sapiens, UniProt Q01543 1-452).
T1 sequence: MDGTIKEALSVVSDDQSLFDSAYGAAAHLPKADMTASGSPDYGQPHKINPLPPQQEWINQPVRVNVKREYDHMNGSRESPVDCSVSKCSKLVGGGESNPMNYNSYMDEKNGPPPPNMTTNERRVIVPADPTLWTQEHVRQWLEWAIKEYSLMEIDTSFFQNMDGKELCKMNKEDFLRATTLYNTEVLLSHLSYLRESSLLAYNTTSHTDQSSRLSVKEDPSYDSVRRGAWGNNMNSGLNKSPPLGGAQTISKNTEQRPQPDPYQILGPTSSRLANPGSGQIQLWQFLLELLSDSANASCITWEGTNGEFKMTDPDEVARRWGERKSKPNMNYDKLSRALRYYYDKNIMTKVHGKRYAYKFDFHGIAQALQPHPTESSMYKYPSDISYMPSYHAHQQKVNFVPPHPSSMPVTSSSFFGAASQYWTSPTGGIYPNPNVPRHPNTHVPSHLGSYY
To be noted: protein: recombinant; tags: N-terminal GST; dsDNA, one strand shown. The procedure, abridged: (§1)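 Binding signal is each hexamer's read frequency for a factor divided by its frequency in the tag-only sample. The factors were GST-fused human transcription factors from yeast, captured on glutathione beads, DNA-barcoded and pooled with that sample. Pools were incubated with 200 nmole of a random double-stranded 16-mer DNA library in Tris/NaCl/DTT/glycerol buffer at room temperature for 30 min, then washed, crosslinked with 0.1% formaldehyde, proximity-ligated with BsaI/T4 ligase (1 h, 37 °C), PCR-amplified and sequenced on an Illumina NextSeq500.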

In another experiment the target is T2, ELK1 (Homo sapiens, UniProt P19419 1-428).
T2 sequence: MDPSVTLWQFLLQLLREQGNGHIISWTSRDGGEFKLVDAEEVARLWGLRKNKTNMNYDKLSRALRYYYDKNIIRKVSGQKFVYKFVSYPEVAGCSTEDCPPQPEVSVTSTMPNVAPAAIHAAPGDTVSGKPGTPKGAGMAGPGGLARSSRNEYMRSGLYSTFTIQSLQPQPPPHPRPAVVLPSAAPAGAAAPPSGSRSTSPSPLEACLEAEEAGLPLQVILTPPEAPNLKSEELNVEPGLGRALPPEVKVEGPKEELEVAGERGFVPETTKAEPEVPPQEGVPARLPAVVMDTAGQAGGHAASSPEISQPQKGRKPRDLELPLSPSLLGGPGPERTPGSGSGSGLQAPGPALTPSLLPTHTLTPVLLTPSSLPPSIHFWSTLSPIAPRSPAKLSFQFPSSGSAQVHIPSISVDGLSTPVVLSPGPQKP
The note with it: protein: recombinant; tags: N-terminal GST; dsDNA, one strand shown. The method in brief: as §1

In a further experiment the target is T3, GABPA (Homo sapiens, UniProt Q06546 1-454).
T3 sequence: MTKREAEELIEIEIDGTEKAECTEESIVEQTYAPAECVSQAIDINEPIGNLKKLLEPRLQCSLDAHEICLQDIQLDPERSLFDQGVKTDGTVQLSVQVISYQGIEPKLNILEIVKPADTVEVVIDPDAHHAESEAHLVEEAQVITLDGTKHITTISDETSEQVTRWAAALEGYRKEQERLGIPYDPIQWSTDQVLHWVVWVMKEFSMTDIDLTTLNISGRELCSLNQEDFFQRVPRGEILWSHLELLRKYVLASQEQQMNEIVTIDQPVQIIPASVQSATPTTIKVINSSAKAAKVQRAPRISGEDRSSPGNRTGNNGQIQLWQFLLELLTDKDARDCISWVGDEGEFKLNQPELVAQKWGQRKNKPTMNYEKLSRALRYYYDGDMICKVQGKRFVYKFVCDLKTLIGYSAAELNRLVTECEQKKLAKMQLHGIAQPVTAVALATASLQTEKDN
To be noted: protein: recombinant; tags: N-terminal GST; dsDNA, one strand shown. The method in brief: as §1

For a further experiment, the target named is T4, ERG (Homo sapiens, UniProt P11308 1-479).
T4 sequence: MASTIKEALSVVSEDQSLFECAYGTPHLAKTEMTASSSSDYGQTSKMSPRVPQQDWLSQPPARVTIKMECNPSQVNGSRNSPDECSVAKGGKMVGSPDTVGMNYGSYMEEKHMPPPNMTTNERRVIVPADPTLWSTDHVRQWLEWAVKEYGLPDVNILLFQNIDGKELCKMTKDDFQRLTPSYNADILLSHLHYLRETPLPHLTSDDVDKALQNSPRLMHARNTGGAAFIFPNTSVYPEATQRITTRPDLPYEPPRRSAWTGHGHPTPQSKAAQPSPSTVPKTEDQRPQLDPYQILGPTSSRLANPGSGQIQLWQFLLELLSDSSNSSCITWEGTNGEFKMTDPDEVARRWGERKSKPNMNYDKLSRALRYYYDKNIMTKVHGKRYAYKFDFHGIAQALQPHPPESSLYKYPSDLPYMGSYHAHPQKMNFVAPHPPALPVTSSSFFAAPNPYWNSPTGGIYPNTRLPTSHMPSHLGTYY
The note with it: protein: recombinant; tags: N-terminal GST; dsDNA, one strand shown. The method in brief: as §1

A further experiment concerns the target ELF1 (Homo sapiens, UniProt P32519 1-619). The note with it: protein: recombinant; tags: N-terminal GST; dsDNA, one strand shown. The procedure, abridged:
as §1

A further experiment addresses T5, EHF (Homo sapiens, UniProt Q9NZC4 1-300).
T5 sequence: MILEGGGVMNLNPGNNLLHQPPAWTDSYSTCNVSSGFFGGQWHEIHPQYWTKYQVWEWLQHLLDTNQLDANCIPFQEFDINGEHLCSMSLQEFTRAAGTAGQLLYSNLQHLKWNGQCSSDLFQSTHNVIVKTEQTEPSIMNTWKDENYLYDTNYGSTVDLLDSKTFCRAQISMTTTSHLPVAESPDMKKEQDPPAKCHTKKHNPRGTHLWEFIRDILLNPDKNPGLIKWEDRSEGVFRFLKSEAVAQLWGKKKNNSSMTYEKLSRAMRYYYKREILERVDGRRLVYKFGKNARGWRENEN
To be noted: protein: recombinant; tags: N-terminal GST; dsDNA, one strand shown. The method in brief:
as §1

The target of the next experiment is SPI1 (Homo sapiens, UniProt P17947 1-270). The note with it: protein: recombinant; tags: N-terminal GST; dsDNA, one strand shown. The procedure, abridged:
as §1

Another experiment deals with SPIB (Homo sapiens, UniProt Q01892 1-262). To be noted: protein: recombinant; tags: N-terminal GST; dsDNA, one strand shown. The procedure, abridged:
as §1

A further experiment has as its target T6, ELK3 (Homo sapiens, UniProt P41970 1-407).
T6 sequence: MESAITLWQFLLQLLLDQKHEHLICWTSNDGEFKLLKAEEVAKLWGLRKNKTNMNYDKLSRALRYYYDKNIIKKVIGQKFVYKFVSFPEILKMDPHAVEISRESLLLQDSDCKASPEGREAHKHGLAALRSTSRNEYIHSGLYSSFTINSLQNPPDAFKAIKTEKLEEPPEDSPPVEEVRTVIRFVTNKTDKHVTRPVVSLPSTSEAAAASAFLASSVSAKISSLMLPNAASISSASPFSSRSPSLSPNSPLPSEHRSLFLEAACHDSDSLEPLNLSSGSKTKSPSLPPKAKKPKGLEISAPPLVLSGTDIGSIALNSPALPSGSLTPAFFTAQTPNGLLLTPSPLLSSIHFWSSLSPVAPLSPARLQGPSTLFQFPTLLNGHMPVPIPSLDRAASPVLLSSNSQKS
The note with it: protein: recombinant; tags: N-terminal GST; dsDNA, one strand shown. The method in brief: as §1

Another experiment concerns the target T7, FEV (Homo sapiens, UniProt Q99581 1-238).
T7 sequence: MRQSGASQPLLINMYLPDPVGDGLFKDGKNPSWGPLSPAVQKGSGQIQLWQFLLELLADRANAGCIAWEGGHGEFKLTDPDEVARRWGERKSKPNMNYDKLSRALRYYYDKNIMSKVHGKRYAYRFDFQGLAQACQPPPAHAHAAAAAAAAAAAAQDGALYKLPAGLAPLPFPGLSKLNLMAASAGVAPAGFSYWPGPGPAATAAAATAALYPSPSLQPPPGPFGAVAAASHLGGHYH
To be noted: protein: recombinant; tags: N-terminal GST; dsDNA, one strand shown. The procedure, abridged: as §1

The next experiment concerns the target ETV5 (Homo sapiens, UniProt P41161 1-510). To be noted: protein: recombinant; tags: N-terminal GST; dsDNA, one strand shown. The procedure, abridged:
as §1

For the next experiment, the target named is HSF1 (Homo sapiens, UniProt Q00613 1-529). To be noted: protein: recombinant; tags: N-terminal GST; chain copies: 3; dsDNA, one strand shown. The method in brief:
as §1

Another experiment has as its target T8, SPIC (Homo sapiens, UniProt Q8N5J4 1-248).
T8 sequence: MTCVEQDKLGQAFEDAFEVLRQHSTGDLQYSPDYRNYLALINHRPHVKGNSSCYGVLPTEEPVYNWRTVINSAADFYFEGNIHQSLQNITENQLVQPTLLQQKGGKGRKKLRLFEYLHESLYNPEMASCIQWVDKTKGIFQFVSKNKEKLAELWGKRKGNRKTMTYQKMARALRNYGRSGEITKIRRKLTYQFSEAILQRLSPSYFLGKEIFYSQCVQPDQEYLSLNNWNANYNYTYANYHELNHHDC
The note with it: protein: recombinant; tags: N-terminal GST; dsDNA, one strand shown. The method in brief: as §1

The target in another experiment is ELF4 (Homo sapiens, UniProt Q99607 1-663). To be noted: protein: recombinant; tags: N-terminal GST; dsDNA, one strand shown. The method in brief: as §1
The target in a further experiment is T9, ELK4 (Homo sapiens, UniProt P28324-2 1-405).
T9 sequence: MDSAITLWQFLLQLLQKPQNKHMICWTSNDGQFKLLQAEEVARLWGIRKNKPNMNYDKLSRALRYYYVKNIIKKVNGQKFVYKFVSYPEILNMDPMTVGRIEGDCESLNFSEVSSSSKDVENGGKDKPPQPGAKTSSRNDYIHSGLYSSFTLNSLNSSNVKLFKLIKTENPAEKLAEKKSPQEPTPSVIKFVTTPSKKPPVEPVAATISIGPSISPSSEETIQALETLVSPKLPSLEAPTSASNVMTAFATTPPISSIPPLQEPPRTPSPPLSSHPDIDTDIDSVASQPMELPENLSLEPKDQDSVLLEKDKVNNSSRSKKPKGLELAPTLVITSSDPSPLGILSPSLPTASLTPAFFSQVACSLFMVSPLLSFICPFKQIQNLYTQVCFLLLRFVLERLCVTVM
To be noted: protein: recombinant; tags: N-terminal GST; dsDNA, one strand shown. The method in brief:
as §1

The target in a further experiment is T10, ETV2 (Homo sapiens, UniProt O00321 1-342).
T10 sequence: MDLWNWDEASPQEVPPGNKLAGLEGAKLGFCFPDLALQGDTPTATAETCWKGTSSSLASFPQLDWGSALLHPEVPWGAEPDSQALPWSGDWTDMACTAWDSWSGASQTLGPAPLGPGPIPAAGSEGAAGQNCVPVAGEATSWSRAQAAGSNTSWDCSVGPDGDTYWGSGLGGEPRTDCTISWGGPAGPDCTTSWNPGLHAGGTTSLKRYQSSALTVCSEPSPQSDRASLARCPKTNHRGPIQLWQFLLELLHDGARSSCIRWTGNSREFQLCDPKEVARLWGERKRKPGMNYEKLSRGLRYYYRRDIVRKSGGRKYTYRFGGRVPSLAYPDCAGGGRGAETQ
The note with it: protein: recombinant; tags: N-terminal GST; dsDNA, one strand shown. The procedure, abridged:
as §1

Another experiment addresses T11, ELF3 (Homo sapiens, UniProt P78545 1-371).
T11 sequence: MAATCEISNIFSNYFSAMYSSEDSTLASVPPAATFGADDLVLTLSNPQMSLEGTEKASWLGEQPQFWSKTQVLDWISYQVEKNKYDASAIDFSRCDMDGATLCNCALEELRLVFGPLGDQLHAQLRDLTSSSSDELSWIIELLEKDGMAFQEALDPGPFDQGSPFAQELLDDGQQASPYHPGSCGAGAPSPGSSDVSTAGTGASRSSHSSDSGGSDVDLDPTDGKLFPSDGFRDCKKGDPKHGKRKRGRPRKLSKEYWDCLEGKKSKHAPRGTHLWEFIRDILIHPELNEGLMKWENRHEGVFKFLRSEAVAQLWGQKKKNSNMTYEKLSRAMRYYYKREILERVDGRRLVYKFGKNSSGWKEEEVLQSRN
To be noted: protein: recombinant; tags: N-terminal GST; dsDNA, one strand shown. The method in brief: as §1

The target in a further experiment is CRX (Homo sapiens, UniProt O43186 1-299). To be noted: protein: recombinant; tags: N-terminal GST; dsDNA, one strand shown. The procedure, abridged:
as §1

The next experiment deals with ETV1 (Homo sapiens, UniProt P50549 1-477). To be noted: protein: recombinant; tags: N-terminal GST; dsDNA, one strand shown. The procedure, abridged: as §1
ETV1, sequence (P50549 whole entry): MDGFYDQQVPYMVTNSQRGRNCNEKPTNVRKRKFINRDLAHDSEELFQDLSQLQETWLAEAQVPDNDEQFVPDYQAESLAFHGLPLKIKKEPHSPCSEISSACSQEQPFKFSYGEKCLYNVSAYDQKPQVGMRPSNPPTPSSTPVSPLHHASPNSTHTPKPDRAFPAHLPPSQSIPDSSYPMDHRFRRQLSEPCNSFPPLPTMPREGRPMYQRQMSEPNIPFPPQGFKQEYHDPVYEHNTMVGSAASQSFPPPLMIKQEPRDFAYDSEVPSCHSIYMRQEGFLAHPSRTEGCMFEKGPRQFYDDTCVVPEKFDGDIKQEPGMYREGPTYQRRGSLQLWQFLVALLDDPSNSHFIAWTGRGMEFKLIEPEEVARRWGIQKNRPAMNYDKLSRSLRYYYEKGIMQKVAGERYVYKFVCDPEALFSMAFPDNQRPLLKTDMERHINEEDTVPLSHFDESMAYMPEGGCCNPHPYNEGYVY

CRX, sequence (O43186 whole entry): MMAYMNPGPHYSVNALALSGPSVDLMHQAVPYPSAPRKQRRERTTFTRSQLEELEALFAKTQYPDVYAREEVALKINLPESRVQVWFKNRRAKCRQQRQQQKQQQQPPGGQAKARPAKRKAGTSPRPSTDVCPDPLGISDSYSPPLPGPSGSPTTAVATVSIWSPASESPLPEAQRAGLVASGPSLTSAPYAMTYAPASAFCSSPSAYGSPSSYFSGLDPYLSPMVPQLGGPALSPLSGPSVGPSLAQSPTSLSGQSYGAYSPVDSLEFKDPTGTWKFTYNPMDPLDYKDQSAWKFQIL
ELF4, sequence (Q99607 whole entry): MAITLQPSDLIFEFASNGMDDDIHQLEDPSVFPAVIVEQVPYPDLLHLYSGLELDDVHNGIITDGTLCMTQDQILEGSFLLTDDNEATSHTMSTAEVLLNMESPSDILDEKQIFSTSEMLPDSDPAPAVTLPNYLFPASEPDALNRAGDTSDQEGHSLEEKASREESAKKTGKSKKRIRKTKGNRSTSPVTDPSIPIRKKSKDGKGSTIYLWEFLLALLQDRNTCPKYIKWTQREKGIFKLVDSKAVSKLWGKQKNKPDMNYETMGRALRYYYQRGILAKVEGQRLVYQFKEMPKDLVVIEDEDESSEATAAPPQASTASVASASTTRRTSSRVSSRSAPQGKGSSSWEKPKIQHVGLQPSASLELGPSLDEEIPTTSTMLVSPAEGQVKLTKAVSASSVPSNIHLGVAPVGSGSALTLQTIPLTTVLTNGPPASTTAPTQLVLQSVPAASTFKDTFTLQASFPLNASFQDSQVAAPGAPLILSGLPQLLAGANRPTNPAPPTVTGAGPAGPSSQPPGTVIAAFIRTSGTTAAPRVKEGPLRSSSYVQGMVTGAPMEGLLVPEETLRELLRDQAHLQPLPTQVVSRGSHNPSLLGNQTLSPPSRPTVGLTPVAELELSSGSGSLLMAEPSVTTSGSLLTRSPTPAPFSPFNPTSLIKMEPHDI
ETV5, sequence (P41161 whole entry): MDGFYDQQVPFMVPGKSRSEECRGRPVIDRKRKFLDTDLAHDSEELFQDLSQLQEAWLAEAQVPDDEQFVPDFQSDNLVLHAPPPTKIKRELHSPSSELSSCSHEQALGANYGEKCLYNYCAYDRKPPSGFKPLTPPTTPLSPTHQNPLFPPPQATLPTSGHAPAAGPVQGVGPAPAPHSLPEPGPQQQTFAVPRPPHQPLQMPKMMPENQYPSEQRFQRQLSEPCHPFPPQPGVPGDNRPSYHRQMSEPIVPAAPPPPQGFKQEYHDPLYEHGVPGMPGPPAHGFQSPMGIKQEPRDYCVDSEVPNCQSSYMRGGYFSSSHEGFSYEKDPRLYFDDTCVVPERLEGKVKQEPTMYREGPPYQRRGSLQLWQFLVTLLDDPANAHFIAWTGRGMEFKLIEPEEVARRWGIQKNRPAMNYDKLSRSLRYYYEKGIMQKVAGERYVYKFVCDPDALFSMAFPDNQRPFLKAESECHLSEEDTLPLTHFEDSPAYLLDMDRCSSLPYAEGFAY
HSF1, sequence (Q00613 whole entry): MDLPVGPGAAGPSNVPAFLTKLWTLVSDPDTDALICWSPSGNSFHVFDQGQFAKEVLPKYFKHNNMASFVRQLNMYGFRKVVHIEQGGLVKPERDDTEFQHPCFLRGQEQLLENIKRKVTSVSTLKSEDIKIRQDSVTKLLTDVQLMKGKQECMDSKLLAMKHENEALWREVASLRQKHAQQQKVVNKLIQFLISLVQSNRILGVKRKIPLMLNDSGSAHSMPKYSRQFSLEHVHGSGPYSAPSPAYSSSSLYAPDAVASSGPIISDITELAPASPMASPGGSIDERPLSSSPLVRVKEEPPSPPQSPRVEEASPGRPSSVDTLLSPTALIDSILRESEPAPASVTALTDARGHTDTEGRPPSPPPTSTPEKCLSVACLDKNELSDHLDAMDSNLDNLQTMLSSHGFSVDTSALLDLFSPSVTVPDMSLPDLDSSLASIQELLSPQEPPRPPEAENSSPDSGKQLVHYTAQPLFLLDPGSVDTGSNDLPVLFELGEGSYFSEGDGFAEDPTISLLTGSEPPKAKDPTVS
ELF1, sequence (P32519 whole entry): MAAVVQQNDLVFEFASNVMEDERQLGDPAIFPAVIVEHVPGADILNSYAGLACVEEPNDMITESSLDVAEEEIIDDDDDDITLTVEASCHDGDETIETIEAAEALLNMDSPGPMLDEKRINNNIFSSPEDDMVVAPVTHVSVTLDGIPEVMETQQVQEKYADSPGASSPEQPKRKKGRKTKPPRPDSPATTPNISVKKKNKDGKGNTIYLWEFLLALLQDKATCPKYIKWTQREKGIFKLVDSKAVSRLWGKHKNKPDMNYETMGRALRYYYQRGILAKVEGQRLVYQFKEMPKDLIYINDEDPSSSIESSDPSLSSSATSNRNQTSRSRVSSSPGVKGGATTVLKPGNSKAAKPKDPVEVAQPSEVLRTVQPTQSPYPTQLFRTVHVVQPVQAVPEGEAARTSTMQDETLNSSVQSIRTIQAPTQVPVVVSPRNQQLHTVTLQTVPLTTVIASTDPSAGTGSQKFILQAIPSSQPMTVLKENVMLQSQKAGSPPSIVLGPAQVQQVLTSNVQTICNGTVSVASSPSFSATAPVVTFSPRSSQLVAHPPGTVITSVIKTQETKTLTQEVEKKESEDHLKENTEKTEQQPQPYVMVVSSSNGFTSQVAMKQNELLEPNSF
SPIB, sequence (Q01892 whole entry): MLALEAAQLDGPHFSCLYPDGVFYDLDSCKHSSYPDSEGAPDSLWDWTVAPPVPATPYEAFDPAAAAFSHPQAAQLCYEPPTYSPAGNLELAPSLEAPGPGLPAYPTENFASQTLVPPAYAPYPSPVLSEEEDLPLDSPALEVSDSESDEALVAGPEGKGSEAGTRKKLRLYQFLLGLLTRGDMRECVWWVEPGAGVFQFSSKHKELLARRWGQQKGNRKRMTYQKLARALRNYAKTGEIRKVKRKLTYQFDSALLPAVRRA

For the sequence ACATTC, the binding signal with FLI1 is 1.41 fold enrichment (6-mer frequency, TF over GST control); with ELK1, 1.32 fold enrichment (6-mer frequency, TF over GST control); with GABPA it was 1.31 fold enrichment (6-mer frequency, TF over GST control); in the experiment with ERG, 1.23 fold enrichment (6-mer frequency, TF over GST control); with ELF1 it was 1.37 fold enrichment (6-mer frequency, TF over GST control); in the experiment with EHF, 1.25 fold enrichment (6-mer frequency, TF over GST control). For the same sequence, the binding signal is 1.24 fold enrichment (6-mer frequency, TF over GST control) in the experiment with SPI1; 1.23 fold enrichment (6-mer frequency, TF over GST control) in the experiment with SPIB; 1.35 fold enrichment (6-mer frequency, TF over GST control) with ELK3; 1.21 fold enrichment (6-mer frequency, TF over GST control) with FEV; 1.39 fold enrichment (6-mer frequency, TF over GST control) with ETV5; 2.56 fold enrichment (6-mer frequency, TF over GST control) with HSF1. In addition, the binding signal was 1.22 fold enrichment (6-mer frequency, TF over GST control) with SPIC; 1.32 fold enrichment (6-mer frequency, TF over GST control) with ELF4; 1.22 fold enrichment (6-mer frequency, TF over GST control) in the experiment with ELK4; 1.23 fold enrichment (6-mer frequency, TF over GST control) with ETV2; 1.31 fold enrichment (6-mer frequency, TF over GST control) with ELF3; 1.4 fold enrichment (6-mer frequency, TF over GST control) with CRX. Besides, the binding signal with ETV1 was 1.29 fold enrichment (6-mer frequency, TF over GST control).
